Calls of active or inactive are those of the source. Unless noted, the rule behind the calls is not given here.
Columns and labels:
[1] = compound effects on lung adenocarcinoma cell viability – A549, calcein-AM fluorescence, 48 h, basal, profiling panel (AID 1162); details: higher = more signal; note: test concentration not given here
[2] = compound effects on differentiated 3T3-L1 adipocyte viability – cell-based, 3T3-L1 adipocytes, calcein-AM fluorescence, 48 h, basal, profiling panel (AID 1163); details: 3T3-L1 adipocytes viability, higher = more signal; note: test concentration not given here
[3] = compound effects on hepatocellular carcinoma cell viability – HepG2, calcein-AM fluorescence, 48 h, basal, profiling panel (AID 1164); details: higher = more signal; note: test concentration not given here
[4] = compound effects on multiple myeloma cell viability – MM1S, calcein-AM fluorescence, 48 h, basal, profiling panel (AID 1165); details: higher = more signal;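 note: viability of MM1S multiple myeloma cells under basal unstimulated conditions; test concentration not given here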
[5] = calcein-AM signal in unstimulated myeloma cells – cell-based, calcein-AM fluorescence, 48 h, PK04 Diversity Set, profiling panel (AID 1166); details: RPMI8226 myeloma viability, higher = more signal;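 note: cells grown under basal conditions without added stimulus; test concentration not given here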
[6] = JC-1 mitochondrial signal, unstimulated HepG2 cells – cell-based, JC-1 fluorescence, 24 h, 100 nL compound, profiling panel (AID 1167); details: HepG2 mitochondrial potential, higher = more signal; note: test concentration not given here
[7] = JC-1 mitochondrial signal, unstimulated adipocytes – cell-based, JC-1 fluorescence, 3T3-L1 adipocytes, 24 h, 100 nL compound, profiling panel (AID 1168); details: JC-1 mitochondrial fluorescence, higher = more signal, called active from +8 up or from −8 down; note: test concentration not given here
[8] = JC-1 mitochondrial signal, unstimulated myeloma cells – cell-based, JC-1 fluorescence, RPMI8226, 24 h, 100 nL compound, profiling panel (AID 1169); details: JC-1 mitochondrial potential fluorescence, higher = more signal; note: test concentration not given here
[9] = JC-1 mitochondrial signal, unstimulated MM1S myeloma – cell-based, JC-1 fluorescence, 24 h, 100 nL compound, profiling panel (AID 1170); details: MM1S mitochondrial potential, higher = more signal; note: test concentration not given here
[10] = resazurin metabolic signal in A549 cells – cell-based, resazurin fluorescence, 24 h, PK04 Diversity Set, profiling panel (AID 1171); details: A549 viability, higher = more signal, called active from +8 up or from −8 down; note: test concentration not given here
[11] = resazurin metabolic signal in HepG2 cells – cell-based, resazurin fluorescence, 24 h, PK04 Diversity Set, profiling panel (AID 1172); details: HepG2 viability, higher = more signal; note: test concentration not given here
[12] = budding yeast growth changes without added modifier – OD600, strain BY4716, 24 h, basal condition, primary screen (AID 1173); details: S. cerevisiae BY4716 growth, OD600, 24 h; higher = more signal, called active from +8 up or from −8 down
[13] = viability profiling in MM1S myeloma cells – cell-based, resazurin fluorescence, basal, 24 h, PK04 Diversity Set, profiling panel (AID 1174); details: higher = more signal, called active from +8 up or from −8 down; note: test concentration not given here
[14] = target: Dihydroorotate dehydrogenase (quinone), mitochondrial (Plasmodium falciparum (isolate 3D7)) (UniProt Q08210); test: inhibition of P. falciparum DHODH – biochemical, C-terminal His tag, absorbance 600 nm, primary screen (AID 1175); details: PfDHODH enzyme, DCIP absorbance 600 nm; higher = more signal, called active from +8 up or from −8 down;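 note: recombinant parasite enzyme with a five histidine tag at its C terminus; test concentration not given here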
[15] = inhibition of PAO1 biofilm formation – strain PAO1, LB-PBS medium, absorbance 600 nm, primary screen (AID 1176); note: test concentration not given here; details: P. aeruginosa PAO1 growth/biofilm, A600, 12 h; higher = more signal
[16] = growth modulation of vineyard yeast isolate – strain RM11-1a, OD600, basal, 24 h, primary screen (AID 1177);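 note: cultures grown under basal conditions with no added stressor; test concentration not given here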; details: S. cerevisiae RM11-1a growth, OD600, 24 h; higher = more signal, called active from +8 up or from −8 down
[17] = growth of efflux-deficient E. coli DRC39 – strain DRC39, OD650, 24 h, E. coli filamentation inducers, primary screen (AID 1178);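 note: growth measured as culture turbidity by optical density at 650 nm; test concentration not given here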; details: E. coli DRC39 acrAB, higher = more signal, called active from +8 up or from −8 down
[18] = growth of efflux-deficient E. coli DRC39 – strain DRC39, OD650, 48 h, E. coli filamentation inducers, primary screen (AID 1179);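 note: screen aims at cell division blockers that make cells filament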; details: E. coli DRC39 delta-acrAB growth, higher = more signal, called active from +8 up or from −8 down
[19] = viability profiling in RPMI8226 myeloma cells – cell-based, resazurin fluorescence, basal, 24 h, PK04 Diversity Set, profiling panel (AID 1180); details: higher = more signal;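 note: RPMI8826 multiple myeloma cell line at 5000 cells per well; test concentration not given here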
[20] = target: E3 ubiquitin-protein ligase XIAP (Homo sapiens) (UniProt P98170); test: small molecules binding XIAP protein – biophysical, small-molecule microarray, fluorescence 635 nm, primary screen (AID 1181); details: higher = more signal;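 note: score merges 667 nm emission and signal to noise over triplicate slides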
Sequence of E3 ubiquitin-protein ligase XIAP (Homo sapiens) (P98170 whole entry, looked up): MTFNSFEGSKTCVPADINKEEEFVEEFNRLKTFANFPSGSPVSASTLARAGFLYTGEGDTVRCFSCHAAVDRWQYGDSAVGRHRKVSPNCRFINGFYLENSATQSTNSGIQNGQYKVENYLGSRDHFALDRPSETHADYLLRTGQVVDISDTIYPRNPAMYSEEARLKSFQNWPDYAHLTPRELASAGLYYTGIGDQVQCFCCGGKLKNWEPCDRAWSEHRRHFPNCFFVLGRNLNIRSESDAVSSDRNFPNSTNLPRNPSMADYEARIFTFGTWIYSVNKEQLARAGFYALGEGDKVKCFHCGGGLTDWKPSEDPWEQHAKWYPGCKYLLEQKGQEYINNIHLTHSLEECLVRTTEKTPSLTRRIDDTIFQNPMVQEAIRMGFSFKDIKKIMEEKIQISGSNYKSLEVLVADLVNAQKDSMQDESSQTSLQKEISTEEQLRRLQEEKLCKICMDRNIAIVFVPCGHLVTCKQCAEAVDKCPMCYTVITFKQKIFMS

Sequence of Dihydroorotate dehydrogenase (quinone), mitochondrial (Plasmodium falciparum (isolate 3D7)) (Q08210 whole entry, looked up): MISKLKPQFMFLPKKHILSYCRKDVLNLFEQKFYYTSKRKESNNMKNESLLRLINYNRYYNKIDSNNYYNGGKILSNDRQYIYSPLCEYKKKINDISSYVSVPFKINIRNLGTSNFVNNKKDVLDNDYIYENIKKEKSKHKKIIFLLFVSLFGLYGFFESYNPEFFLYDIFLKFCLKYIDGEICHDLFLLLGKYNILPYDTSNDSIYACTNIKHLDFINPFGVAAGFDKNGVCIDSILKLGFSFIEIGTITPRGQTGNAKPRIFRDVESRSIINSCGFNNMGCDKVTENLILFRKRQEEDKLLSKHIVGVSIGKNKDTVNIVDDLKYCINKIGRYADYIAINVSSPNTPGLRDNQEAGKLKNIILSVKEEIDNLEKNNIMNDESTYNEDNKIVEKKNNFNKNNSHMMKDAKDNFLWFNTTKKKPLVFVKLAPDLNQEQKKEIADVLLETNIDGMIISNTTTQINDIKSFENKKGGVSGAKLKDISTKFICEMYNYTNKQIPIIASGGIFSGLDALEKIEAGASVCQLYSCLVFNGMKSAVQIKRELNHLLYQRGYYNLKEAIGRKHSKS

SMILES | z-score [1] | z-score [2] | z-score [3] | z-score [4] | z-score [5] | z-score [6] | z-score [7] | z-score [8] | z-score [9] | z-score [10] | z-score [11] | z-score [12] | z-score [13] | composite z-score [14] | z-score [15] | z-score [16] | z-score [17] | z-score [18] | z-score [19] | composite z-score [20]
O=c1n(Cc2cc3c(cc2Cl)OCO3)c(=O)n2n1CC[C@@H]1C(=NOC[C@@H](O)COCc3ccco3)[C@H]3O[C@H]3[C@@H](O)[C@@H]12 | -0.158 | -0.322 | 0.105 | 0.0423 | -0.552 | -0.611 | -1.6 (inactive) | 0.0236 | -0.211 | -0.127 (inactive) | -0.0975 | 0.919 (inactive) | -0.316 (inactive) | 0.634 (inactive) | 0.471 (inactive) | 0.716 (inactive) | -0.133 (inactive) | -0.527 (inactive) | -0.614 | -0.0252
CCOC(=O)CCN1C(=O)[C@H]2[C@H]3[C@H](O)[C@H](O)CC(=NNC(=O)OCc4ccccc4)[C@@H]3CC[C@H]2C1=O | -0.0996 | 0.902 | 0.554 | 0.457 | -0.359 | -0.398 | -0.773 (inactive) | 0.279 | -0.614 | -0.744 (inactive) | -0.921 | 0.192 (inactive) | -0.931 (inactive) | 0.203 (inactive) | -0.331 (inactive) | 0.116 (inactive) | 0.655 (inactive) | 0.84 (inactive) | -0.663 | 0.154
CON=C[C@@H](C)[C@H](OCc1ccccc1)C(C)C | -1.1 | 0.425 | -0.0832 | -0.43 | -1.01 | 0.0714 | 0.634 (inactive) | -0.408 | 0.699 | 0.073 (inactive) | -0.304 | -0.639 (inactive) | 0.548 (inactive) | -2.72 (inactive) | 0.298 (inactive) | -0.919 (inactive) | -1.29 (inactive) | -2.73 (inactive) | -0.32 | -0.409
CCc1cc2c(nc1CC)CCN(CCC(C)=NOC[C@H]1O[C@H](c3ccccc3)C=C[C@@H]1Oc1ccc(OC)cc1)C2 | -0.67 | 0.765 | -0.106 | -2.03 | -2.35 | 5.61 | -1.1 (inactive) | -0.0846 | 0.0581 | 0.364 (inactive) | 0.0523 | -1.75 (inactive) | 0.22 (inactive) | -3.81 (inactive) | -0.197 (inactive) | -0.409 (inactive) | -1.58 (inactive) | -1.43 (inactive) | 0.218 | -0.23
CCOC(=O)[C@H](Cc1ccccc1)NC(=O)CCC1CC(OC(=O)NCc2cccc3ccccc23)CC2(CCCC(COC(=O)NCc3ccccc3)O2)O1 (stereo not given in full) | 0.143 | 0.919 | -1.03 | 0.418 | -0.653 | 1.12 | -0.39 (inactive) | -0.839 | -1.18 | 0.682 (inactive) | 0.466 | -2.55 (inactive) | 1.12 (inactive) | -2.79 (inactive) | 0.709 (inactive) | -2.62 (inactive) | -0.964 (inactive) | -1.23 (inactive) | 1.03 | 0.171
CC(=O)Nc1ccc([C@@H]2N[C@H](C(=O)O)CC[C@H]2C)cc1 | 0.858 | 0.122 | -0.0918 | 0.402 | -0.371 | 1.14 | 0.456 (inactive) | -0.355 | -0.0501 | -0.542 (inactive) | 0.219 | -0.236 (inactive) | -0.106 (inactive) | 0.0947 (inactive) | 0.557 (inactive) | 0.237 (inactive) | 0.909 (inactive) | 0.781 (inactive) | -0.625 | -0.0445
COC(=O)C1=C(C)N(Cc2ccccc2)[C@]23O[C@](C(=O)OC)(C(=O)N2[C@@H]1c1ccccc1)C(C(=O)OC)=C3C(=O)OC | -0.321 | 1.48 | 0.0331 | -1.45 | -3.2 | 0.483 | 0.725 (inactive) | -0.256 | -0.239 | -0.645 (inactive) | -0.0934 | -1.32 (inactive) | 1.08 (inactive) | -2.7 (inactive) | -0.965 (inactive) | -0.511 (inactive) | -0.907 (inactive) | -1.26 (inactive) | 0.345 | -0.254
COc1cccc([C@H]2Oc3ccc(OC)cc3C(=NO[C@@H]3O[C@H](COC(C)=O)[C@@H](OC(C)=O)[C@H](OC(C)=O)[C@H]3OC(C)=O)[C@@H]2O)c1 | 0.679 | -0.375 | -0.104 | -0.525 | -0.476 | -0.515 | -3.37 (inactive) | -0.0523 | 0.0745 | -0.416 (inactive) | -0.34 | 0.387 (inactive) | -0.726 (inactive) | -0.582 (inactive) | 0.347 (inactive) | -1.02 (inactive) | 0.416 (inactive) | -0.716 (inactive) | -0.158 | 0.02
O=C1[C@H]2[C@H]3[C@H](O)[C@H](O)CC(=NOCc4ccccc4)[C@@H]3CC[C@H]2C(=O)N1Cc1ccc2c(c1)OCO2 | -0.152 | -0.121 | -0.937 | 0.266 | -2.81 | -0.335 | 0.17 (inactive) | -0.234 | -0.0728 | 0.688 (inactive) | 1.03 | -0.419 (inactive) | 0.0481 (inactive) | -0.0799 (inactive) | 0.07 (inactive) | -0.0921 (inactive) | 0.419 (inactive) | 0.128 (inactive) | 1.01 | -0.0377

Source: PubChem BioAssay
